{"source": "PubChem BioAssay AID2284357", "about": "(EPA ToxCast)", "note": "Inconclusive results are not listed. Activity calls are given as the source filed them. How the source made its calls: active means hit-call score of the fitted dose curve at least 0.9, where 1 is the maximum; inconclusive means response in the unintended direction; inactive means score below 0.9.", "data": [{"test_system": "zebrafish Androgen Receptor (AR), gene 100005148", "assay": "ATG_zfAR_EcoTox2: Attagene TRANS-FACTORIAL EcoTox-2 HepG2 Assay for zebrafish Androgen Receptor (AR)", "experimental": "ATG_EcoTox2 is a cell-based, multiplexed assay created by modifying the existing Attagene TRANS-FACTORIAL system to include a panel of nuclear receptors from some or all the following species: human (Homo sapiens), african clawed frog (Xenopus laevis), rainbow trout (Oncorhynchus mykiss), japanese medaka (Oryzias latipes), and zebrafish (Danio rerio). The ECOTOX2-FACTORIAL format uses HepG2, a human liver cell line, with measurements taken at 24 hours after chemical dosing in a 24-well plate. ATG_zfAR_EcoTox2 is one of 29 assay components calculated in the ATG_EcoTox2 assay. It is designed to make measurements of mRNA induction, a form of inducible reporter, as detected with fluorescence intensity signals by Reverse transcription polymerase chain reaction (RT-PCR) and Capillary electrophoresis technology.The assay endpoint ATG_zfAR_EcoTox2 was analyzed in the positive analysis fitting direction relative to DMSO as the negative control and baseline of activity. Using a type of inducible reporter, measures of mRNA for gain-of-signal activity can be used to understand the reporter gene at the transcription factor-level as they relate to the gene AR. Furthermore, this assay endpoint can be referred to as a primary readout, because this assay has produced multiple assay endpoints where this one serves a reporter gene function. To generalize the intended target to other relatable targets, this assay endpoint is annotated to the nuclear receptor intended target family, where the subfamily is steroidal.\nHuman liver HepG2 cells are transiently transfected with multiple reporter transcription units (MRTUs) in 6-well plates using FuGene 6 reagent (Roche; 3 ml FuGene/1 mg DNA). The MRTU constructs are regulated by a cis-regulating element (promoter). Each RTU expresses a GAL4-UAS that regulates the transcription of a nearby target reporter gene sequence. A major difference between the CIS and TRANS system is that in CIS activities of endogenous TFs are measured, whereas the TRANS assay evaluates changes in activities of exogenous, chimeric NR-Gal4 proteins. […] At the end of 24 hour incubation, total RNA was isolated using TriZol reagent (Invitrogen). The isolated RNA is then reverse-transcribed using oligo(dT) primer and Mo-MLV reverse transcriptase (Invitrogen) with DNAse I (Ambion) treatment for 30 min. The one-tenth of the produced cDNA was amplified by PCR using Taq DNA polymerase (Invitrogen) and two reporter sequence-specific primers. The PCR products were fluorescently labeled by primer extension with 6-arboxyfluorescein (6-FAM) 5'-labeled reporter sequence-specific primer (2 min at 95 C, 20 s at 68 C and 10 min at 72 C) and these products were digested with 5U of HpaI (New England Biolabs) for 2h at 37 C. The fragments were purified using Qiaquick PCR columns (Qiagen), analyzed on an ABI 3130xL genetic analyzer (Applied Biosystems) with peak positions identified by using a set of X-rhodamine (ROX)-labeled MapMarker1000 molecular weight standards (BioVentures). The raw capillary electrophoresis data was processed using Attagraph software (Attagene).", "values": [{"molecule": "Cc1cccc(Nc2cc(Cl)nc(SCC(=O)O)n2)c1C", "outcome": "inactive"}, {"molecule": "CC(c1cc2ccccc2s1)N(O)C(N)=O", "note": "(centres undefined)", "outcome": "inactive"}, {"molecule": "CC(C)(Oc1ccc(Cl)cc1)C(=O)O", "outcome": "inactive"}, {"molecule": "Cc1ccc(C)c(OCCCC(C)(C)C(=O)O)c1", "outcome": "inactive"}, {"molecule": "C[C@@H]1C[C@H]2[C@@H]3CCC4=CC(=O)C=C[C@]4(C)[C@@]3(F)[C@@H](O)C[C@]2(C)[C@@]1(O)C(=O)COP(=O)(O)O", "outcome": "inactive"}, {"molecule": "CC(C)OC(=O)C(C)(C)Oc1ccc(C(=O)c2ccc(Cl)cc2)cc1", "outcome": "inactive"}, {"molecule": "C=C(c1ccc(C(=O)O)cc1)c1cc2c(cc1C)C(C)(C)CCC2(C)C", "outcome": "inactive"}, {"molecule": "C[C@]12C=CC(=O)C=C1CC[C@@H]1[C@@H]2C(=O)C[C@@]2(C)[C@H]1CC[C@]2(O)C(=O)CO", "outcome": "inactive"}, {"molecule": "CC(C)(Oc1ccc(C2CC2(Cl)Cl)cc1)C(=O)O", "note": "(centres undefined)", "outcome": "inactive"}]}]}
